This is a sample that favours compounds with a hit; in the whole collection about 10% have one here.
3T3 cytotox: Cytotoxic Profiling in NIH 3T3 Cell Line of Diverse Libraries Using Quantitative High-Throughput Screening | NIH 3T3 viability, CellTiter-Glo ATP luminescence, 48-72 h | Potency, µM (highest dose often 96.7 µM), for the others: at the highest dose activity change, negative = cytotoxicity, actives largely listed as inhibitors | 94,000 tested, 4.3% active; further: nearly all actives have a fitted effect of over 55% in size
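ATP-dependent luminescence (CellTiter-Glo) served as the viability signal for NIH 3T3 cells treated with compound for 48 or 72 hr at 37 °C.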
HEK cytotox: Cytotoxic Profiling in HEK 293 Cell Line of Diverse Libraries Using Quantitative High-Throughput Screening; HEK 293 viability, ATP luminescence (CellTiter-Glo), 48-72 h; Potency, µM (titrated, usually from 115 µM), without a hit: at the top dose activity change, negative = cytotoxicity, most hits filed as inhibitors; 94,000 tested, 6.6% active; further: nearly all actives have a fitted effect of over 60% in size
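Cells seeded first (HEK 293, 250 cells/well), then compound added by pintool. Incubation ran 48 or 72 hr at 37 degree Celsius. CellTiter-Glo was added and luminescence imaged after 10 min at room temperature.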
Luciferase inh: Firefly luciferase inhibition profiling of diverse chemical library using quantitative high-throughput screening; 76,000 tested, 2.5% active; Potency, µM (titrated, usually from 115 µM), hits mostly inhibitors; purified P. pyralis luciferase, luminescence, biochemical; Luciferin 4-monooxygenase (Photinus pyralis), P08659; further: nearly all actives have a fitted effect of over 65% in size
Target sequence (P08659 whole entry, looked up): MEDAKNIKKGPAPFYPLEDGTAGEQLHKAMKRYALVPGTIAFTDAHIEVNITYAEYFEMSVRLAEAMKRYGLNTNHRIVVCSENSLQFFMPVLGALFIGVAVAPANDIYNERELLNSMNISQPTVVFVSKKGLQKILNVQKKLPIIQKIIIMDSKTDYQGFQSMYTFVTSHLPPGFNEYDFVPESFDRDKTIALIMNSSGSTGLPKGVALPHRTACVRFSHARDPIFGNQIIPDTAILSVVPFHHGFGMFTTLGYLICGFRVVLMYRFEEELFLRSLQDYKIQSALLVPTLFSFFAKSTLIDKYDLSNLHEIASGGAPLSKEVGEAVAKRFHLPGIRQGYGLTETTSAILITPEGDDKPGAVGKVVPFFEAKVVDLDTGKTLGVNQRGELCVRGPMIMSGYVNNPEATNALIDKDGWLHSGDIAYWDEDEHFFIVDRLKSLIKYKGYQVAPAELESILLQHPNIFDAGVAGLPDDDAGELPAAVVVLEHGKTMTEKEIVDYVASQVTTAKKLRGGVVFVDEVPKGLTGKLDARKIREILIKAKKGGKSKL
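Inhibitors were tested against purified firefly luciferase in a biochemical, low-substrate format (both substrates at 10uM) and luminescence measured with a CCD imager.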
NPR1 antag: Natriuretic polypeptide receptor (hNpr1) antagonism - Primary qHTS | Atrial natriuretic peptide receptor 1 (Homo sapiens), P16066 | HEK293 hNpr1 GloSensor cGMP, ANP-stimulated luminescence | Potency, µM (highest dose often 46.3 µM), for inactives: at the top dose activity change, negative = inhibition, most hits filed as inhibitors | 76,000 tested, 1.6% active; calls by dose curve; further: nearly all actives have a fitted effect of over 60% in size
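Compound pre-incubated 30 min at room temperature on GloSensor-loaded HEK293 cells stably carrying hNpr1 and the pGS-40F cGMP biosensor. Stimulation uses hNppA at 0.1 nM final; luminescence is taken at baseline and 20 min post-agonist.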
GPT2 inh: Primary qHTS assay for inhibitors of Glutamate pyruvate transaminase 2 (GPT2); 100,000 tested, 0.25% active; Alanine aminotransferase 2 (Homo sapiens), Q8TD30; Potency, µM (top dose mostly 57.7 µM), without a hit: at the highest dose activity change, negative = inhibition, hits mostly inhibitors; Recombinant GPT2, coupled pyruvate oxidase/HRP Amplex Red fluorescence; AID 1671188, 2021; further: nearly all actives have a fitted effect of over 60% in size
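GPT2 10ng/uL, a-KG 250uM, L-Ala 2mM, HEPES pH7.5 + 0.0001% Tween; 30 min RT. Then Amplex mix (PO/HRP/ThPP), 30 min RT dark, fluorescence. AOA 50uM used as positive control.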
* = called active by the depositor; i = inactive; ? = inconclusive; nt = no result shown; [ ] = remark or other dose. Unless noted, the call rests on the fitted dose curve; in most records, active means well fitted curve in the direction sought with a large enough effect; inconclusive means small, poorly fitted or top-dose-only effect, or another doubt; inactive means no such curve, though single readings can be large; an effect the other way counts as inactive or inconclusive. On the % scale 0 is the no-effect control and ±100 the full control effect; potency means the concentration at half of the fitted maximal effect.

SMILES	3T3 cytotox	HEK cytotox	Luciferase inh	NPR1 antag	GPT2 inh
O=C1NCCCCCN(C(=O)Nc2ccccc2)[C@H]2CCCC[C@@H]12	3.9%	-3.0%	i	-1.8%	i
CCOc1ccccc1C(=O)NC1CCCN(c2cc(-c3ccc(OC)cc3)[nH]n2)C1 (centres undefined)	?	?	i	-19.6%	-17.1%
O=C(c1ccccc1)N1CCC(C(=O)N2CCCC(c3nc4ncccc4[nH]3)C2)CC1 (centres undefined)	-11.6%	-13.3%	nt	nt	i
COc1ccc(-n2c(=O)c(C(=O)N3CCCC3)nc3cccnc32)cc1	4.1%	i	nt	nt	0.7%
Cc1cccc(-n2ncc3c2CCCC3NC(=O)CN2CCNC(=O)C2)c1C (centres undefined)	-9.4%	-3.1%	i	0.2%	4.2%
COc1ccc(Cl)cc1-c1ncc2c(n1)OCCN(c1ccccc1)C2=O	39.8µM*	3.6%[172 µM]	?	4.7%[70.6 µM]	-5.5%[88.5 µM]
CC(C)NC(=O)c1nc2cccnc2n(-c2ccc(N(C)C)cc2)c1=O	-8.1%	i	nt	nt	i
CC(C)NC(=O)NC[C@H]1O[C@@H](CC(=O)N2CCc3ccccc32)[C@H](O)[C@@H]1O	?	-11.6%[172 µM]	i	0.8%[70.6 µM]	i
OCCC1CCN(c2ccc(-c3nc(CCCc4ccccc4)no3)cn2)CC1	0.8%	-18.9%	i	-17.3%	0.2%[11.5 µM]
Clc1ccc(NCCN2CCCC2)cc1	-4.2%[174 µM]	-23.8%[230 µM]	nt	nt	4.3%[88.5 µM]
O=C(NCCN[S+](=O)([O-])c1ccccc1)c1cccc(-c2ccsc2)c1	?	50.1µM*	nt	nt	i
CN1CCN(C(=O)N2CCCCC2)CC12CCC(=O)N(CC(=O)O)CC2 (centres undefined)	i	1.5%	i	1.0%	-1.2%
CC1=C[C@@H](CNC(=O)CN(C)C)[C@H](C(C)C)C[C@H]1Cc1nnc(-c2ccccc2F)o1	31.6µM*	?	i	-0.6%[70.6 µM]	-6.3%[88.5 µM]
C#CCN(C)Cc1nc(C2(O)CCN(C(=O)c3ccccc3F)CC2)cs1	-17.8%[174 µM]	-26.0%[172 µM]	i	-0.7%[70.6 µM]	-22.2%[88.5 µM]
CC1=C[C@@H](CN2CCC[C@H]2CO)[C@H](C(C)C)C[C@H]1Cc1nnc(-c2ccc(N(C)C)cc2)o1	39.8µM*	44.7µM*	i	1.1%	1.2%
COc1ccccc1C(=O)NC[C@@H]1C=C(C)[C@H](Cc2nc3ccncc3[nH]2)C[C@H]1C(C)C	?	35.5µM*	i	-18.5%[70.6 µM]	-13.4%[88.5 µM]
CCn1ccnc1CN1CCCC(CNC(=O)c2cccc(OC)c2OC)C1 (centres undefined)	i	3.3%	i	4.3%	i
CN1CCC2(C1)CN(CC1CC1)c1ccc(C(=O)NC3CCCCC3)cc12 (centres undefined)	79.4µM*	89.1µM*	i	0.5%[70.6 µM]	0.5%[88.5 µM]
CC(C)C[C@@H]1N[C@H](C(=O)NCCN(C)C)Cc2cn(Cc3ccccn3)c3cccc1c23	28.2µM*	?	i	0.4%[70.6 µM]	-26.5%[88.5 µM]
COc1ccc(S(=O)(=O)N2CC(=O)N(CC3CC3)C3(CCCCC3)C2)cc1	35.5µM*	?	nt	nt	1.3%
CN1C(=O)c2cccn2CC1CNC(=O)CCc1nc2ccccc2s1 (centres undefined)	-9.0%	0.0%	i	-9.4%	-2.4%
COc1ccc(-c2ccnc(N[C@H]3CO[C@H]4[C@@H]3OC[C@@H]4NS(=O)(=O)c3ccc(NC(C)=O)cc3)n2)cc1	?	39.8µM*	i	?	0.1%
CC(C)c1ccc(CNC(=O)c2cc3n(n2)CC(c2ccc4c(c2)OCO4)OC3)cc1 (centres undefined)	?	39.8µM*	i	-18.7%	-9.4%
CC(=O)NC[C@@H]1C=C(C)[C@H](Cc2nc3ccc(C)cc3[nH]2)C[C@H]1C(C)C	70.8µM*	?	i	?	-12.7%[88.5 µM]
CCOC(=O)[C@@H]1[C@@H](O)C(=O)N(C)C12CCN(C(=O)c1cccc(C#N)c1)CC2	?	-9.3%	nt	nt	nt
SMILES	3T3 cytotox	HEK cytotox	Luciferase inh	NPR1 antag	GPT2 inh
Cc1ccc(NC(=O)c2cc3n(n2)CC(c2ccc4c(c2)OCO4)OC3)cc1F (centres undefined)	-25.6%	39.8µM*	i	?	i
Cc1cccc(Cl)c1NC(=O)N1CCC2(CC1)C(C(=O)O)CC(=O)N2C (centres undefined)	i	-4.2%	i	10.8%	i
O=C(NCc1ccc(F)cc1)c1ccc2nnc(-c3ccc(C(F)(F)F)cc3)n2c1	?	?	nt	nt	-11.8%
Cc1ccc(NC(=O)N2CCc3c(C(=O)NCc4ccncc4)cccc32)cc1	-26.4%	31.6µM*	0.562µM*	12.6µM*	i
CCCCOc1ccc(C(=O)CCN2CCCCC2)cc1	nt	nt	nt	nt	i
COc1cccc(-c2cn3cc(C(=O)NCCc4ccc(Cl)cc4)nc3s2)c1	-13.4%	31.6µM*	nt	nt	i
O=C(c1ccncc1)N1CCC(CCOc2ccc(F)cc2)C1 (centres undefined)	?	?	i	-21.4%	-1.5%
Cc1nnc2ccc(N3CCC(NC(=O)c4ccccc4F)CC3)nn12	-20.2%	2.6%	nt	nt	nt
Cn1ncc2c(C(=O)NCc3ccc4c(c3)OCO4)cc(-c3ccc(Cl)cc3Cl)nc21	?	?	nt	nt	i
CCc1ccc(C(=O)NC2CCN(c3cc(-c4ccc(OC)cc4)[nH]n3)CC2)cc1	?	?	i	?	-1.2%
CC(C)C[C@@H]1N[C@H](C(=O)NCC2CC2)Cc2cn(Cc3nccn3C)c3cccc1c23	63.1µM*	35.5µM*	i	-3.2%[70.6 µM]	-4.3%[88.5 µM]
CNc1ccc(-c2noc([C@@H]3CCCN3Cc3ccccn3)n2)cn1	?	-24.4%[172 µM]	?	-1.2%[70.6 µM]	i
COc1ccc(CN2CCN3C(=O)N(Cc4ccccc4)C[C@H]3C2)cc1	-19.6%[138 µM]	?	i	?	-17.2%[88.5 µM]
COC[C@H]1C[C@H]2C[C@@H](Oc3ccccn3)[C@H](N(C)CCc3ccc(OC)c(OC)c3)[C@]2(O)CO1	?	0.2%[57.5 µM]	nt	nt	-8.3%[27.3 µM]
COc1ccc(CCN2CC(NC(=O)Cn3ccc(C)n3)CC2=O)cc1 (centres undefined)	-1.6%	3.6%	i	-10.1%	-12.1%
C=CCNc1ccccc1C(=O)NC(C(=O)O)c1c(C)n[nH]c1C (centres undefined)	i	-6.1%	i	5.6%	-1.3%
Cc1cc(-c2ccc(F)c(C(N)=O)c2)cc(C(C)(C)C)c1	?	44.7µM*	i	11.0%	0.5%[11.5 µM]
